CCT chaperon mod – modulators of cytosolic chaperonin (CCT/TRiC) activity; purified chaperonin ATPase assay, HTRF ADP detection, 30 min; activity change, % (test concentration not listed), hits read low; 360,000 tested, 0.3% active; AID 651819; in the data active = activity change below about -30%; also: % is scaled to controls: 0 for no effect and ±100 for the full control effect
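First, chaperonin was dispensed at 40 nM or 20 nM final depending on batch activity. Next, compounds were pinned at 76 uM and ATP added at 10 uM. After 30 min at 37 °C, ADP detection reagents ran 30 min at ambient temperature.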
PINK1 modulator – PINK1 expression modulation. PINK1 immunofluorescence, high-content cytometry, 24 h. Potency, µM (titrated, usually from 76.6 µM), without a hit: top-dose activation (PINK1 increase), actives largely listed as activators. 410,000 tested, 0.2% active. AID 624263; active = well fitted activation curve with a large enough effect; inconclusive = small, poorly fitted or top-dose-only effect; cell line not stated here; also: potency is read from the fitted curve at half-maximal effect; % of control where 0% means no effect; nearly all actives have a fitted effect of over 65% in size
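Measures PINK1 amount and localization on or inside mitochondria by immunofluorescence. Stable cells get compounds at 5 concentrations for 24 hours before fixation and staining; CCCP controls included.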
MmCpn inh – inhibitors of Methanococcus maripaludis chaperonin TRiC (MmCpn); purified Mm-Cpn ATPase, ADP Transcreener TR-FRET; Potency, µM (top dose mostly 76.9 µM), for inactives: top-dose activity, negative = inhibition, usual class: inhibitors; 330,000 tested, 0.031% active; also: potency is read from the fitted curve at half-maximal effect; % is scaled to controls: 0 for no effect and ±100 for the full control effect; nearly all actives have a fitted effect of over 80% in size
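Eu-cryptate anti-ADP/ADP-d2 competition gives a ratio inversely related to ADP. Enzyme at 25 nM was pre-exposed to compound for 10 min, then given 10 uM ATP for 30 min, 37°C throughout.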
S-ASM inh – human S-ASM enzyme inhibition; P17405; placental ASM, HMU-PC fluorogenic substrate, 60 min; Potency, µM (series often up to 57.5 µM), for inactives: top-dose activity change, negative = inhibition, actives largely listed as inhibitors; 340,000 tested, 0.006% active; AID 504937; also: potency is read from the fitted curve at half-maximal effect
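Human placenta-derived ASM preincubated with compound 10 min at room temperature, then reacted with 9 uM (final) fluorogenic HMU-PC substrate for 60 min at 37 C. Stop solution raises pH to 10; fluorescence read at Ex 386/Em 447 nm.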
p53 reactivator – mutant p53 re-activation in reporter cells; H1299 p53-A138V BP100-luciferase reporter, luminescence, 24 h; Potency, µM (top dose mostly 92.2 µM), inactives show top-dose activity change, positive = activation, usual class: activators; 320,000 tested, 0.063% active; AID 504706; also: potency is read from the fitted curve at half-maximal effect; % of control where 0% means no effect; nearly all actives have a fitted effect of over 45% in size
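p53-null H1299 cells stably carrying temperature-sensitive p53-A138V and a BP100-luciferase reporter were pinned with compounds (4-point, 1:5 series) and held 24 hrs at 37 deg C. Luminescence was read 10 min after detection reagent.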
12-LOX inh – inhibitors of human 12S-lipoxygenase ALOX12. P18054. purified 12hLO, xylenol orange hydroperoxide absorbance. Potency, µM (highest dose often 108 µM), for inactives: top-dose activity change, negative = inhibition, hits mostly inhibitors. 580,000 tested, 1.1% active; also: potency is read from the fitted curve at half-maximal effect; % is scaled to controls: 0 for no effect and ±100 for the full control effect
Target sequence (P18054 whole entry, looked up): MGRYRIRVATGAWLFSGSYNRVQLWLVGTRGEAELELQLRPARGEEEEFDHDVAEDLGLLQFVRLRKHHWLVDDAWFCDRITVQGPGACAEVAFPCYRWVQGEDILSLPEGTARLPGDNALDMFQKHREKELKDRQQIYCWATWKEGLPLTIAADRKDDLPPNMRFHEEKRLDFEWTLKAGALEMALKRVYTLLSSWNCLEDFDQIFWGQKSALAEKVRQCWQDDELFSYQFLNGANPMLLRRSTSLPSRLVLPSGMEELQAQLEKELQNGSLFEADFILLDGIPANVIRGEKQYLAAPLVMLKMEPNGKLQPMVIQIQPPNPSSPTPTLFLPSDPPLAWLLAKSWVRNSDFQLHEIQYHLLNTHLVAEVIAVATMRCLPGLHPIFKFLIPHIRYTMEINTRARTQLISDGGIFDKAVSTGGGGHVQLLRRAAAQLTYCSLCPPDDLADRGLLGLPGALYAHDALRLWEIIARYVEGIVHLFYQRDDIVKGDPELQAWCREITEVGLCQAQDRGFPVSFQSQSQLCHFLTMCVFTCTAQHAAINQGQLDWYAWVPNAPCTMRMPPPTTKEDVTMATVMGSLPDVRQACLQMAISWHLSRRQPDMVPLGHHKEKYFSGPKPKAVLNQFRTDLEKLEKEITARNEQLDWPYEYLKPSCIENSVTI
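Hydroperoxide product was detected by ferrous iron/xylenol orange as the 573 to 405 nm absorbance ratio. Arachidonic acid at 40 uM (final) was turned over for 30 min at room temperature by 150 nM human 12hLO, pH 7.0 Hepes buffer, after 15 min compound preincubation.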
Numbers without * were called inactive; ? = inconclusive; nt = no result shown; ! = repeats disagree; [ ] = dose if it differs, or a comment. Most compounds without a hit are left out; they make up all but 1.4% or so of the library. Unless noted, calls follow the shape of the dose curve; as a rule, active = well fitted curve in the direction sought with a large enough effect; inconclusive = small, poorly fitted or top-dose-only effect, or another doubt; inactive = no such curve, though single readings can be large; an effect the other way counts as inactive or inconclusive.

SMILES	CCT chaperon mod	PINK1 modulator	MmCpn inh	S-ASM inh	p53 reactivator	12-LOX inh
COc1cc2c(cc1Oc1ccccc1)NC(=O)C21CCN(c2cnccn2)CC1	nt	nt	nt	nt	nt	-25.9%[176 µM]
O=C(COc1ccccc1)N1CCN(CC2CC=CCC2)CC1 (stereo not drawn)	-3.6	0.5%	-5.5%	-0.8%	3.6%	0.631µM*
COc1cc(/C=C(/C)[N+](=O)[O-])ccc1OCc1ccccc1Cl	-30.7*	-2.8%	1.1%	-8.3%	-26.2%	nt
CN1Cc2ccccc2-n2ccnc2C12CCN(C(=O)C1CCC1)CC2	nt	nt	nt	nt	nt	63.1%
COc1ccc2c3c1OC1C(O)C=CC4C(C2)[N+](C)(C)CCC341 (stereo not drawn)	-4.5	-1.0%	0.9%	1.1%	4.5%	44.7µM*
COc1cc(C)cc2oc(=O)c(CC(=O)N3CCN(CCc4ccccn4)CC3)c(C)c12	nt	nt	nt	nt	nt	-2.3%
CCOC(=O)C1=C(NC(=S)NC(=O)c2ccccc2)c2ccccc2CC12CCCC2	2.0	-0.8%	-2.2%	0.4%	0.6%	20µM*
O=C(COc1ccccc1)N1CCN(CC2CC3C=CC2C3)CC1 (stereo not drawn)	-2.2	nt	-2.9%	3.8%	3.6%	?
NC(=O)c1cc([N+](=O)[O-])cc([N+](=O)[O-])c1	-3.4	0.2%	nt	3.0%	nt	24.3%
CCOc1cccc(N2C(=O)/C(=C/c3ccco3)C(=O)NC2=S)c1	-3.5	1.1%	-2.7%	3.6%	nt	11.2µM*
C[n+]1c(-c2ccccc2)sc2ccccc21	-0.9	2.0%	0.1%	-0.2%	-1.1%	-5.0%
COc1cc2c(cc1-c1ccc(O)c(F)c1)NC(=O)C21CCN(C(C)=O)CC1	nt	nt	nt	nt	nt	16.6%[176 µM]
NCCCN1CCN(Cc2ccccc2)CC1	nt	nt	nt	nt	nt	-9.7%
COC(=O)Cn1cc(/C=C2\C(=O)NC(=O)N(c3ccc(OC)cc3)C2=O)c2ccccc21	-0.3	35.5µM*	-0.5%	-3.1%	9.9%	11.8%
CC1=C(O)C(=O)C=C2C1=CC=C1[C@@]2(C)CC[C@@]2(C)[C@@H]3C[C@](C)(C(=O)O)CC[C@]3(C)CC[C@]12C	nt	nt	nt	nt	nt	2.43µM*!
CC(=O)c1ccc(NC(=O)NC[C@H]2C[C@@H]3CCN2C[C@@H]3CN2CCSCC2)cc1	nt	nt	nt	nt	nt	-26.2%[176 µM]
COCCn1c(C)cc(C(=O)N2[C@H]3CC[C@@H]2c2cnc(-c4ccc(F)cc4)nc2C3)c1C	nt	nt	nt	nt	nt	14.0%
Cc1ccc(Cn2nc(C)c(C(=O)NCc3cc(Cl)c4c(c3)OCCCO4)c2Cl)cc1	nt	nt	nt	nt	nt	-13.9%
CC(=O)c1ccc2c(c1)C1C(Cl)C(Sc3ccccc3[N+](=O)[O-])CC1C(C(=O)O)N2 (stereo not drawn)	-1.6	5.8%	-2.7%	0.7%	-3.6%	11.2µM*
CCc1nc2ccc(Br)cc2c(=O)n1-c1ccccc1C(F)(F)F	-1.3	5.3%	nt	-3.6%	nt	0.0%
CC=C(C)C1(CCC)C(=O)NC(=S)NC1=O	-1.4	-0.9%	nt	1.4%	nt	31.6µM*
CCCCC1(CCCC)C(=O)NC(=Nc2cccc(C)c2)NC1=O	-1.3	15.8µM*	0.9%	-3.2%	-1.7%	-16.7%
COc1cccc(N2C(=O)/C(=C/c3ccc(C)o3)C(=O)NC2=S)c1	-0.6	0.9%	-1.2%	-6.5%	8.0%	10µM*
Cc1ccc(N2C(=O)/C(=C/N3CCN(C(=O)c4ccco4)CC3)C(=O)NC2=S)cc1C	-5.5	-0.5%	0.2%	0.4%	-0.1%	39.8µM*
CCN1C(=O)c2ccccc2Sc2ccc(NC(=O)Nc3ccc(Br)c(C)c3)cc21	nt	15.8µM*	nt	nt	nt	-19.8%
SMILES	CCT chaperon mod	PINK1 modulator	MmCpn inh	S-ASM inh	p53 reactivator	12-LOX inh
COc1ccc(CCN2CCCC(CN(C)C(=O)c3cc(C)oc3C)C2)cc1 (stereo not drawn)	1.2	-0.1%	0.3%	2.8%	35.5µM*	7.6%
COC1=CC=C2[C@H]3Cc4ccc(OC)c5c4[C@@]2(CCN3C)[C@H]1O5	-0.9	-1.7%	-4.5%	-6.1%	-1.2%	58.9%
COc1ccc2c(c1)C1(CCN(C(=O)c3ccccc3Br)C1)C(=O)N2 (stereo not drawn)	nt	nt	nt	nt	nt	31.6µM*
CN1Cc2ccccc2-n2ccnc2C12CCN(C(=O)c1ccc(C(F)(F)F)cc1)CC2	nt	nt	nt	nt	nt	46.0%
Cc1ccc(C2SCC(=O)Nc3n[nH]c(C)c32)cc1 (stereo not drawn)	nt	nt	nt	nt	nt	-2.3%
O=C(Cc1ccccc1)N1CCN(CCCc2ccccc2)CC1	-3.7	0.8%	-0.8%	4.7%	nt	0.891µM*
COc1cc2c(cc1Oc1ccccc1)NC(=O)C21CCN(c2ncc(F)cn2)CC1	nt	nt	nt	nt	nt	-23.0%[176 µM]
C=CCN1C[C@@H]2CN(S(=O)(=O)c3cccnc3)C[C@]2(C(=O)O)C1	nt	nt	nt	nt	nt	54.2%
COCc1cn(C[C@H]2CC3CCN2C[C@@H]3C(=O)Nc2ccccc2)nn1 (stereo partly drawn)	nt	nt	nt	nt	nt	23.4%[176 µM]
COc1ccccc1CC(=O)N1CCN(CCc2ccccc2)CC1	0.4	-0.5%	0.3%	3.5%	17.3%	-29.1%
CCCc1nc2ccc(Br)cc2c(=O)n1-c1ccc([N+](=O)[O-])c(C(F)(F)F)c1	-4.4	14.1µM*	0.8%	-8.7%	10.3%	-8.1%
COc1ccccc1N1CCN(C[C@H]2CN3CC[C@H]2C[C@@H]3CNC(=O)Nc2cccc(C#N)c2)CC1	nt	nt	nt	nt	nt	7.6%
C[n+]1ccc(-c2ccccc2)c2ccccc21	-31.7*	0.1%	-5.5%	18.4%	-2.7%	-8.5%
CCN1C(=O)c2ccccc2Sc2ccc(C(=O)N3CCC4(CC3)OCCO4)cc21	-1.2	-2.1%	0.0%	-1.3%	-5.7%	17.0%
COc1ccccc1N1C(=O)NC(=O)/C(=C/c2ccc3c4c(cccc24)CC3)C1=O	0.2	6.1%	-1.7%	37.5%	17.5%	50.1µM*
Cc1ccsc1CNC(C)C(O)c1ccc(O)cc1 (stereo not drawn)	nt	nt	nt	nt	nt	-87.8%
COc1ccc(N2C(=O)NC(=O)/C(=C\c3cn(C)c4ccccc34)C2=O)cc1	-0.1	28.5%	-9.4%	1.1%	-2.2%	nt
Cc1cccc(-n2c(O)c(C=Nc3ccc(Br)cn3)c(=O)[nH]c2=O)c1	0.2	-0.5%	-5.1%	8.0%	-3.4%	?
O=C1NC(=S)N(c2ccccc2)C(=O)/C1=C/c1ccco1	-1.1	-0.5%	-1.8%	-15.0%	7.1%	?
C[C@]12CCC3C(CC[C@H]4C[C@@H](O)CC[C@]34C)C1=CC[C@@H]2O (stereo partly drawn)	-35.1*	1.0%	nt	nt	nt	12.3%
Cc1cccc(-n2c(O)c(C)c(=O)[nH]c2=S)c1	1.0	0.0%	-1.7%	4.4%	0.1%	44.7µM*
CC(C)(C)c1cc([N+](=O)[O-])cc(C(C)(C)C)c1O	-3.8	5.01µM*	0.2%	-12.0%	-5.0%	-33.2%

From PubChem
